In all, about 360,000 compounds went through this assay and about 130 (0.036%) were called active. The entries come from a sample that favours actives as a whole. A number with no mark means an inactive call. No stated cut-off is given here; in the data, active means potentiation above about 30%; inactive means the rest.
The compounds below were run against D(1A) dopamine receptor (Homo sapiens) (UniProt P21728) (assay: Potentiators of Human D1 Dopamine Receptor: qHTS). Conditions: HEK293 TREx D1 cells, calcium flux, dopamine EC20 potentiation; at 10 µM; stronger effect = higher value.
D(1A) dopamine receptor (Homo sapiens), sequence (P21728 whole entry, looked up): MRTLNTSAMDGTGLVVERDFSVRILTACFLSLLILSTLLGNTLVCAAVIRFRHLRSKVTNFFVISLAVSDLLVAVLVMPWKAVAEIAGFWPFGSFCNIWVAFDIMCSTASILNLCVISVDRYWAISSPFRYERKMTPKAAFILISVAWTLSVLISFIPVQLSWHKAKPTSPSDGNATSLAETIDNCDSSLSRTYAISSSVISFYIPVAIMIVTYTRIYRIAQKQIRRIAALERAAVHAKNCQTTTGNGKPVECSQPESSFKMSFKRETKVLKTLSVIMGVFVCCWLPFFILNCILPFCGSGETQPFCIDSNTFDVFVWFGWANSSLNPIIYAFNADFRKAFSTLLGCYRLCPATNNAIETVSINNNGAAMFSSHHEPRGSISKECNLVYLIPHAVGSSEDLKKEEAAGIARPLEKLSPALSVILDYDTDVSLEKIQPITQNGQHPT
Description: Dopamine receptors (DARs) are involved in the etiology and/or therapy of a number of neuropsychiatric and endocrine disorders. For instance, all receptor-based antiparkinsonian drugs work via stimulating the D1 DAR subtype whereas all FDA-approved antipsychotic agents are antagonists of this receptor. […] There are three different types of allosteric modulators that we are seeking, two of which will stimulate or augment receptor signaling, allosteric agonists and potentiators, while the third, allosteric antagonists, will attenuate receptor signaling. The present primary screening assay measures compound potentiation of an EC20 dopamine response by tracking calcium flux in a […], inducible Hek293 Trex D1 cell line.
NIH Chemical Genomics Center [NCGC]
NIH Molecular Libraries Probe Centers Network [MLPCN]
Assay Submitter (PI): David Sibley
Freshly passaged cells are plated in 1536 well black, clear bottom plates at a density of 4000 cells/well in 3 ul of complete media containing 1x tetracycline inducer. After an overnight incubation at 30 C in 5% CO2, cells are loaded with 2 ul of the no wash Calcium Assay Kit (ABD Bioquest) and incubated at room temperature for 30 to 90 minutes. A 10 cycle (1 second/cycle) baseline measurement is taken and then the FDSS online 1536 pintool delivers 23 nl of compound library (as well as dopamine controls) to the plate. The plate is measured for kinetically at 1 cycle/sec for 180 seconds and is considered to be the agonist portion of the assay (eg, compounds which activate a positive calcium response during this portion are flagged as potential agonists). Following the 180 second read, 1 ul of an EC20 of dopamine is delivered by an onboard pipette head. Measurements are taken kinetically for an additional 180 seconds.
Further: 0% is about no effect.

| SMILES | potentiation |
| --- | --- |
| COc1ccc(CCNS(=O)(=O)c2cc(-c3cc(C)no3)ccc2C)cc1OC | -4.9% |
| O=C(CCS(=O)(=O)c1ccccc1)N(Cc1cccnc1)c1nc2c(F)cccc2s1 | -1.7% |
| CC1=C(c2ccc(C)c(C)c2)S(=O)(=O)NC1=NCc1ccccc1Cl | -1.4% |
| CC(NC(=O)c1cc(Sc2ccc(F)cc2F)nc2ccccc12)c1ccccc1 (centres undefined) | -2.8% |
| Oc1ccc(Cl)cc1C1C=C(c2ccc3c(c2)OCO3)NC(c2c(F)cccc2Cl)N1 (centres undefined) | -3.2% |
| COc1cccc(C(=O)NC2CCN(C#N)CC2)c1 | -6.95% |
| CC(C)Cn1c(=O)c2ccccc2n2c(CCC(=O)N3CCN(c4cccc(Cl)c4)CC3)nnc12 | -1.35% |
| COc1ccc(CCNc2nc(-c3ccc(F)cc3)cc(C(F)(F)F)n2)cc1OC | 3.1% |
| CC(C)CCN(C(=O)Nc1ccc(Cl)c(Cl)c1)C(C)c1cccs1 (centres undefined) | -1.95% |
| Cc1ccc(C)c(CNC(=O)c2cc3ccccn3n2)c1 | -6.6% |
| COc1ccc2[nH]c3c(c2c1)CCN(C(=O)CCC1CCCC1)C3c1ccc(F)cc1 (centres undefined) | -2.5% |
| COc1ccc(Cl)cc1NC(=O)Cn1c(=O)c2ccccc2n2nncc12 | 1.65% |
| O=C1C(F)N([S+](=O)([O-])c2ccc3c(c2)OCCO3)CCN1[S+](=O)([O-])c1c(F)cccc1F (centres undefined) | 5.45% |
| CC1CCC2(CC1)N=C(c1ccccc1)C(=O)N2CC(=O)Nc1ccc(F)c(Cl)c1 (centres undefined) | -3.15% |
| COc1ccc(C2C3=C(CCCC3=O)N(CC(=O)O)C3=C2C(=O)CCC3)cc1 | 1% |
| O=C(COc1ccc(Cl)cc1)N(Cc1ccco1)Cc1ccco1 | 1.05% |
| CCOc1ccccc1NC(=O)CSc1ncc(S(=O)(=O)c2ccc(C(C)(C)C)cc2)c(=O)[nH]1 | 2.25% |
| COc1ccc(OC)c(NC(=O)CSc2nc3ccccc3nc2N2CCCCC2)c1 | -3.85% |
| Cn1c(=O)n(Cc2c(F)cccc2Cl)c(=O)c2c1nc1n2CCN1c1ccc(F)cc1 | -3.15% |
| Cc1ccc(-c2cc(C(=O)Oc3ccccc3Cl)no2)cc1C | 0.6% |
| COc1ccccc1N1CCN(C(CNC(=O)C(=O)NCc2ccc(C)cc2)c2cccnc2)CC1 (centres undefined) | 3.55% |
| Cc1cc(C)c(NC(=O)CSc2nc3nccnc3c(=O)n2CCc2c[nH]c3ccccc23)c(C)c1 | -2.8% |
| CCOC(=O)Cn1c(=O)n(-c2ccccc2OC)c2nc(-c3cccc(F)c3)nc(C(N)=O)c21 | -1.3% |
| Cc1ccc(C)c(Cn2c(=O)n(CCC(=O)NCc3ccc4c(c3)OCO4)c(=O)c3sccc32)c1 | 0.75% |
| O=C(CNC(=O)c1ccc(Cl)c(C(F)(F)F)c1)OC(C(=O)Nc1cc(C(F)(F)F)ccc1Cl)c1ccccc1 (centres undefined) | 1.3% |
| O=c1n(Cc2cccc(C(F)(F)F)c2)c2ccccc2c2nc(-c3ccccc3)nn12 | 0.85% |
| CN=C1S/C(=C\c2ccc(Sc3ccc(Cl)cc3)o2)C(=O)N1C | 5.08% |

| SMILES | potentiation |
| --- | --- |
| CCCN1CCN(CCCNC(=O)c2ccc3nc(Cc4ccccc4)oc3c2)CC1 | -0.6% |
| CC(C)NC(=O)NC(=O)CSc1nnc(-c2ccccc2F)n1N | 35% (active) |
| COc1ccc(S(=O)(=O)Nc2cccc3cccnc23)c(N)c1 | -3.75% |
| CCCCCn1c(=O)[nH]c2cc(C(=O)Nc3cc(C)cc(C)c3)ccc2c1=O | 1.1% |
| O=C(COc1ccccc1)NCc1ccc2c(c1)CCN2C(=O)c1ccc(F)cc1 | -2.1% |
| CCCCS(=O)(=O)c1oc(-c2cccs2)nc1S(=O)(=O)c1ccccc1 | -0.2% |
| CC(=O)Nc1cccc(NC(=O)CSc2cn(CC(=O)N3CCCC3)c3ccccc23)c1 | -2.85% |
| O=C(CSc1nccn1Cc1ccc(Cl)cc1)NCc1ccccc1 | 0.3% |
| Oc1ccc(Cl)cc1C1C=C(c2ccc3c(c2)OCO3)NC(c2ccc(F)c(Br)c2)N1 (centres undefined) | 1.65% |
| Cc1ccc(SCC(=O)Nc2ccc3oc(-c4ccccc4F)nc3c2)cc1 | -1.1% |
| CCN1CCN(c2cc(C)c3cc(NC(=O)c4cc(Cl)ccc4OC)ccc3n2)CC1 | -1.15% |
| CCc1nn(CC(=O)NCC(C)c2ccccc2)c(=O)c2cc3occc3n12 (centres undefined) | -5.55% |
| Cc1ccc(S(=O)(=O)NC(N)=NCCC[C@@H](NC(=O)CNC(=O)c2ccccc2)C(=O)Nc2cc(C(F)(F)F)ccc2Cl)cc1 | 5.3% |
| CCOc1ccccc1NC(=O)COc1ccc(S(=O)(=O)N2CCCC2)cc1 | -4.6% |
| O=C(CC1N=C2c3ccccc3N=C(SCc3ccc(F)cc3)N2C1=O)NCc1cccs1 (centres undefined) | -0.25% |
| COc1ccc(OC)c(-c2nc(C(N)=O)c3c(n2)n(-c2ccc4c(c2)OCO4)c(=O)n3C)c1 | 0.75% |
| CCc1ccc(S(=O)(=O)c2nnn3c2nc(N2CCN(CC)CC2)c2sccc23)cc1 | 1.1% |
| CCc1ccccc1NC(=O)CSc1nnc(-c2ccccc2)c(-c2ccccc2)n1 | 1% |
| N#Cc1nc(Nc2cccc(Cl)c2)nc(NC2CCCC2)n1 | -2.6% |
| Cc1c(C(=O)N2CCCC2)oc2c1-c1nn(CC(=O)NCc3ccc(OC(C)C)cc3)cc1CC2 | -0.75% |
| Cc1nc(SCC(=O)N2CCN(c3ccccc3)CC2)[nH]c(=O)c1C | 5.55% |
| Cn1nnnc1Sc1ncnc2scc(-c3ccccc3[N+](=O)[O-])c12 | 9.9% |
| N#CN1CCC(NC(=O)c2ccc(F)cc2)CC1 | -0.05% |
| CCN1CCN(CCCNC(=O)c2cnn(-c3ccc(C)cc3C)c2C2CCN(C(=O)OC(C)(C)C)CC2)CC1 | -2.55% |
| O=C(CNC(=O)c1ccccc1)OC(C(=O)Nc1cc([N+](=O)[O-])ccc1F)c1ccccc1 (centres undefined) | 5.6% |
| CCOc1ccc(C2C3=C(CCCC3=O)N(CC(=O)O)C3=C2C(=O)CCC3)cc1 | 36% (active) |
| CCCCN(CC)CCCNC(=O)Cn1ncc2c([nH]c3ccc(C)cc32)c1=O | 1.4% |

Source: PubChem BioAssay AID504651 (National Center for Advancing Translational Sciences (NCATS), 2011)
